# Assay results taken from PubChem BioAssay (Tox21).
# Records with an inconclusive call do not appear. Unmarked numbers belong to inactive results. The source made the active and inactive calls. The call rests on the fitted dose curve; in most records, active means well fitted cell-killing curve with a large enough effect in the repeat runs; inconclusive means weak or mixed curves, or effect the other way; inactive means no such curve, though single readings can be large or run the other way.
# Test: qHTS assay to identify small molecule antagonists of the sonic hedgehog signaling (Shh) pathway - cell viability counter screen (AID 1259367); further: nearly all actives have a fitted effect of over 55% in size
# Settings: NIH/3T3 Gli1-Luc viability, CellTiter-Fluor, 24 h; series mostly up to 92.4 µM; viability change, negative = cytotoxic: at the top concentration
# Text: National Center for Advancing Translational Sciences [NCATS]
# NIH Chemical Genomics Center [NCGC]
# U.S. Environmental Protection Agency [EPA]
# National Institutes of Environmental Health Sciences [NIEHS]
# National Toxicology Program [NTP]
# U.S. Food and Drug Administration [FDA]
# The sonic hedgehog (Shh) pathway is essential for normal embryonic development. Dysregulation of the Shh pathway can cause severe developmental defects in organs. Therefore chemicals that interfere with the pathway are potential developmental toxicants. A cell line designated 3T3Gli1-Luc (DMB/OARSA/CFSAN/FDA, Laurel, MD), a NIH/3T3 derived clone containing stably integrated Gli1-Luc reporter is used to detect chemical interference of the Shh pathway, by changes in the expression of the firefly Luc gene under the control of the Gli1 transcriptional response element. This cell line was used to screen Tox21 libraries for identifying and prioritizing the potential developmental toxicants that interfere Shh pathway. Conditioned medium-stimulated mode was used to screen for chemicals inhibiting Shh signaling. The cytotoxicity of the compounds was tested in parallel by measuring the cell viability using CellTiter-Fluor assay system (Promega, Madison, WI) in the same wells.
# Tox21 Assay Protocol Summary:
# 3T3 Gli1-Luc cells were dispensed at 2,000 per well in 5uL of culture medium into white solid bottom 1536-well plates (Greiner Bio-One, Monroe, NC) using a Multidrop Combi (Thermo Scientific, Waltham, MA) dispenser. The assay plates were incubated at 37 C and 5% CO2 for 4hr, and then 23nL of compounds dissolved in DMSO and positive control were transferred using a Pintool station (Wako, San Diego, CA). The compound transfer was followed by the addition of 1ul conditioned medium or assay buffer using two separate tips of Flying Reagent Dispenser (FRD, Aurora Discovery, San Diego, CA). The assay plates were incubated at 37C and 5% CO2 for 24hr. For viability read, after 23hr of compound treatment, 1uL of CellTiter-Fluor reagent (Promega Corporation, Madison, WI) was added to each well of the assay plates using Flying Reagent Dispenser (FRD, Aurora Discovery, San Diego, CA) and incubated the assay plates at 37C for 1hr. The fluorescence signal was quantified using a ViewLux plate reader (Perkin Elmer, Shelton, CT).
# On the % scale 0 is the no-effect control and ±100 the full control effect; potency means the concentration at half of the fitted maximal effect.
SMILES,"viability change, negative = cytotoxic",Potency
CN(C)CCOc1ccccc1Cc1ccccc1,-15.2% [at 42.5 µM],–
O=S(=O)(O)C(F)(F)F,-2.57%,–
Cc1ncc(CO)c(CN)c1O,-1.04% [at 42.5 µM],–
Cc1cccc(C)c1NC(=O)CN1CCCCCC1,-0.17% [at 42.5 µM],–
COc1ccc(Nc2ccc(OC)cc2)cc1,-18.5%,–
CCOC(=O)C1CC(=O)C(=C(O)C2CC2)C(=O)C1 (stereo not given),6.91%,–
CCOc1ccc2nc(N)sc2c1,-3.1%,–
C[C@@H]1CN(c2c(F)c(N)c3c(=O)c(C(=O)O)cn(C4CC4)c3c2F)C[C@H](C)N1,0.364% [at 19 µM],–
CCCCCCOc1ccc(N)cc1,5.2%,–
CCCCCCCCCCCCCCCCOP(=O)([O-])OCC[N+](C)(C)C,-0.185% [at 42.5 µM],–
CCC(=O)Nc1ccc(O)cc1,-2.55% [at 42.5 µM],–
CCN(CC)C(=O)N(CC)CC,1.87%,–
CC(=O)O[C@H]1CC[C@@]2(C)C(=CC[C@@H]3[C@@H]2CC[C@]2(C)C(C(C)=O)=CC[C@@H]32)C1,-0.614% [at 42.5 µM],–
CN1CCN(N)CC1,6.55% [at 42.5 µM],–
COc1ccccc1OCC(O)COC(N)=O (stereo not given),11.4% [at 42.5 µM],–
OCCN(CCO)CCN(CCO)CCO,0.575%,–
CC1CN(c2ccccc2)NC1=O (stereo not given),-0.782%,–
CCCCOc1cc(C(=O)NCCN(CC)CC)c2ccccc2n1,-10.2% [at 42.5 µM],–
CCCCN1C[C@H](O)[C@@H](O)[C@H](O)[C@H]1CO,2.18% [at 42.5 µM],–
C=O,-1.21%,–

SMILES,"viability change, negative = cytotoxic",Potency
FC(F)(F)C(F)(F)C(F)(F)C(F)(F)C(F)(F)C(F)(F)C(F)(F)C(F)(F)Br,1.3% [at 42.5 µM],–
Cc1c(C(=O)NCCO)[n+](=O)c2ccccc2n1[O-],0.92% [at 42.5 µM],–
CN(C)CC[C@@H](c1ccc(Cl)cc1)c1ccccn1,-17.4% [at 42.5 µM],–
O=c1[nH]cnc2c1ncn2[C@@H]1O[C@H](CO)[C@@H](O)[C@H]1O,0.985% [at 42.5 µM],–
COc1cc2c(cc1N)oc1ccccc12,–,62.4 µM (active)
C[C@]12CCC(=O)C=C1CC[C@@H]1[C@@H]2CC[C@@]2(C)[C@H]1CC[C@]2(O)C(=O)CO,10.4% [at 42.5 µM],–
CCN(O)CC,–,21.2 µM (active)
CC(C)S,0.844%,–
CCN(CCCc1ccccc1)CCCc1ccccc1,1.25% [at 42.5 µM],–
NS(=O)(=O)c1cc(-c2nn[nH]n2)c(NCc2cccs2)cc1Cl,-1.04% [at 42.5 µM],–
CCc1cc(Cl)c(OC)c(C(=O)NC[C@@H]2CCCN2CC)c1O,-1.5% [at 42.5 µM],–
CN1[C@@H]2CC[C@H]1CC(OC(=O)c1c[nH]c3ccccc13)C2 (stereo not given in full),-17.7% [at 42.5 µM],–
CCCN(CCC)C(=O)C(CCC(=O)O)NC(=O)c1ccccc1 (stereo not given),-5.35% [at 42.5 µM],–
C=CC(C)(O)CC/C=C(\C)CCC=C(C)C (stereo not given),-1.12%,–
CC(=O)Oc1cc(C(C)C)c(OCCN(C)C)cc1C,-4.35% [at 42.5 µM],–
CC1=C(CC(=O)O)c2cc(F)ccc2/C1=C\c1ccc(S(C)(=O)=O)cc1,-23.5% [at 42.5 µM],–
NNS(=O)(=O)c1ccc(Oc2ccc(S(=O)(=O)NN)cc2)cc1,7.15%,–
CCN[C@H]1CN(CCCOC)S(=O)(=O)c2sc(S(N)(=O)=O)cc21,4.16% [at 42.5 µM],–
O=CCCc1ccccc1,0.367%,–
CCCCC(=O)O[C@]1(C(=O)CO)[C@H](C)C[C@H]2[C@@H]3CCC4=CC(=O)C=C[C@]4(C)[C@@]3(F)[C@@H](O)C[C@@]21C,0.112% [at 42.5 µM],–
